Measurements: PubChem BioAssay AID463173 (ICCB-Longwood Screening Facility, Harvard Medical School, 2010)
About 1,700 (3.3%) of roughly 52,000 compounds were called active. Cut-off read from the data, not from the text of the source: active = survival mostly below about 52% (no sharp cut-off); inactive = mostly above about 56%. For the sample, actives were picked, then their nearest neighbours and some compounds at random.

What follows are compounds tested on Wild type (assay: S. aureus survival, RN4220 and DeltatarO strains – OD600, teichoic acid synthesis inhibitors, primary screen (AID 463173)). Conditions: S. aureus RN4220 wild type/DeltatarO growth, OD600, 18 h, stronger effect = lower value, screened at 18.75 µg/mL (by protocol).

| Structure (SMILES) | survival |
| --- | --- |
| CCCCN(CC)CCCNC(=O)c1ccc2c(c1)NC(=O)CN2C | 57% (inactive) |
| Cc1ccc(Cn2c(CNS(=O)(=O)c3ccc(Cl)s3)nc3cccnc32)cc1 | 136% (inactive) |
| Cc1c(-c2cccc(NC(=O)Nc3ccc(Cl)cc3)c2)nc2ncccn12 | -4% (active) |
| CCOC(=O)c1c(NC(=O)CS(=O)(=O)c2ccc(C)cc2)sc2c1CCCCC2 | 87% (inactive) |
| Cc1cccc(OCC(=O)Nc2ccc(C(=O)OCc3cc(=O)n4nc(C5CC5)sc4n3)cc2)c1 | -4% (active) |
| O=C(CSc1nccn1Cc1ccccc1)Nc1ccc2c(c1)OCO2 | 138% (inactive) |
| COc1ccc(-c2nc(C)c(CCNC(=O)c3cc(OC)c(OC)c(OC)c3)s2)cc1OC | 57% (inactive) |
| CCOc1ccc2nc(Cl)c(CN(Cc3ccco3)C(=O)N(C)C)cc2c1 | 109% (inactive) |
| COc1ccc(C2=Nc3ccccc3N(CC(=O)Nc3cccc(C(C)=O)c3)C(=O)C2)cc1 | 136% (inactive) |
| CCCN1C(=O)CN(C2CCCCCC2)C(=O)C1c1ccc(OCC)c(OC)c1 (configuration not stated) | 120% (inactive) |
| CCn1c(C(=O)NCc2ccccc2C)cc2oc3ccccc3c21 | 15% (inactive) |
| Cc1cn2c(=O)cc(COC(=O)COc3ccc(C)c(C)c3)nc2s1 | 63% (inactive) |
| CCOC(=O)c1cccc(NC(=O)c2ccc3snnc3c2)c1 | 84% (inactive) |
| CN(C)CC(O)C1CCOC(C)(C)C1 (configuration not stated) | 111% (inactive) |
| COC(=O)c1ccc(Cl)cc1NC(=O)N(C)CCc1c(C)nn(C)c1C | 111% (inactive) |
| COc1ccc(N2CCN(S(=O)(=O)c3cc(Br)cc4c3N(C(=O)C3CC3)CC4)CC2)cc1 | 90% (inactive) |
| COc1ccc(C)cc1NCc1nnc2n1CCCCC2 | -3% (active) |
| Cc1ccc(-n2ncc3c(N(C)Cc4ccccc4)ncnc32)cc1 | 85% (inactive) |
| CCOc1ccc(CNC(=O)CCn2c(=O)c3cccn3c3cccnc32)cc1 | 93% (inactive) |
| O=C(NCCc1ccccc1)c1ccc2c(c1)CCN2S(=O)(=O)c1ccc(Cl)cc1 | 114% (inactive) |
| CCOC(=O)c1ccc(Nc2nc3nonc3nc2NCc2ccco2)cc1 | 35% (inactive) |
| CC(C)(C)OC(=O)N1CCC2(CC1)C(C#N)=C(N)OC1=C2C(=O)CCC1 | 104% (inactive) |

| Structure (SMILES) | survival |
| --- | --- |
| N#CC(C#N)=C(N)/C(C#N)=C\c1ccc(-c2ccccc2)o1 | 129% (inactive) |
| CCCCCS(=O)(=O)c1oc(-c2cccs2)nc1S(=O)(=O)c1ccc(C)cc1 | 11% (active) |
| COc1cccc(OCc2nc3ccccc3n2CCOc2ccccc2)c1 | 74% (inactive) |
| COc1ccc(CN2C(=O)N(c3cccc(C)c3)C(=O)C2CC(=O)Nc2ccc(F)cc2)cc1OC (configuration not stated) | 73% (inactive) |
| CCCc1noc(-c2ccc(NCc3ccccc3OC)c([N+](=O)[O-])c2)n1 | 79% (inactive) |
| CCOC(=O)c1cccc(NC(=O)NCCc2c(C)nn(C)c2C)c1 | 63% (inactive) |
| COc1ccc(S(=O)(=O)n2nc(C)c(S(=O)(=O)N3CCCCCC3)c2C)cc1C | 55% (inactive) |
| CN(C(=O)Nc1cn(C)c(=O)c2ccccc12)c1ccccc1 | -6% (active) |
| O=C(Nc1ccc(Cl)c(Cl)c1)N1CCC(c2ccccc2)C1 (configuration not stated) | 71% (inactive) |
| COc1ccc(-c2cc(C(F)(F)F)nc(NCc3ccccc3)n2)cc1OC | 66% (inactive) |
| Cc1cc(C)cc(NC(=O)N2CCC(CN3CCc4ccccc4C3)CC2)c1 | 81% (inactive) |
| CCOC(=O)c1c(NC(=O)COc2cccc(C)c2C)sc2c1CCC(CC)C2 (configuration not stated) | 78% (inactive) |
| COc1ccccc1CNC(=O)CCn1cnc2ccccc2c1=O | -6% (active) |
| O=C(Nc1ccc(NC(=O)c2cccs2)cc1)c1ccc(Cl)cc1 | 81% (inactive) |
| COc1cc(C(=O)OCc2cc(=O)n3ccsc3n2)cc(OC)c1OC | -4% (active) |
| CCOc1ccc(OCC)c(NS(=O)(=O)c2ccc3[nH]c(=O)ccc3c2)c1 | 0% (active) |
| Cc1nc2ccccn2c(=O)c1NC(=O)c1ccccc1Cl | 129% (inactive) |
| CC(C)CSc1oc(-c2ccco2)nc1S(=O)(=O)c1ccc(Br)cc1 | 27% (active) |
| CCOCCc1nn2c(=O)cc(COC(=O)c3ccc(NC(=O)C(C)(C)C)cc3)nc2s1 | 77% (inactive) |
| O=C(CSc1nnc(-c2cccs2)o1)Nc1cccc(C(F)(F)F)c1 | 71% (inactive) |
| CCOc1ccc(CCNC(=O)C2COc3ccccc3C2)cc1OCC (configuration not stated) | -2% (active) |
| CCOc1cc(C2NC(=O)c3c(sc4c3CCN(C)C4)N2)ccc1OC(=O)c1ccc(Br)cc1 (configuration not stated) | 71% (inactive) |

| Structure (SMILES) | survival |
| --- | --- |
| Cc1oc(C(C)(C)C)cc1C(=O)NC(Cc1ccccc1)C(=O)O (configuration not stated) | 98% (inactive) |
| CC1CCN(S(=O)(=O)c2ccc3c(ccc(=O)n3CC(=O)NCc3ccccc3)c2)CC1 | 22% (inactive) |
| O=C(NCc1ccco1)c1ccc(COCC(F)(F)C(F)F)cc1 | 98% (inactive) |
| CCOc1ccc(N(CC)C(=O)CCc2nc(-c3ccccc3F)no2)cc1 | 39% (inactive) |
| Cc1ccc2nc(Cl)c3cc(C(=O)N4CCCCC4C)sc3c2c1 (configuration not stated) | 21% (inactive) |
| O=C(NCc1ccccc1)c1ccc2nc(CCc3ccccc3)oc2c1 | -3% (active) |
| CCc1ccc(NC(=O)c2oc3c(c2C)-c2[nH]ncc2CC3)cc1 | 59% (inactive) |
| O=C(NCCO)C(=O)NCC(c1ccc2c(c1)OCO2)N1CCOCC1 (configuration not stated) | 59% (inactive) |
| CCOC(=O)c1[nH]c2c(c1Cc1ccccc1OC)C(=O)CC(c1ccccc1)C2 (configuration not stated) | 126% (inactive) |
| O=C(Cc1ccccc1)Nc1cccnc1 | 116% (inactive) |
| Cc1ccc(Cl)cc1NC(=O)CSc1nc(C)c(C)c(C)c1C#N | 86% (inactive) |
| Cc1ccc(C(c2sc3nc(-c4ccco4)nn3c2O)N2CCC3(CC2)OCCO3)cc1 (configuration not stated) | 70% (inactive) |
| Cc1ccccc1C(=O)Nc1sc2c(c1C(=O)N1CCC(C)CC1)CCCC2 | 64% (inactive) |
| CC1CCN(c2ccc(NC(=O)c3cccc(Cl)c3)cc2C(=O)O)CC1 | 76% (inactive) |
| CCOC(=O)c1ccc(CN(Cc2ccc(Br)cc2)S(=O)(=O)c2cccc(C(F)(F)F)c2)cc1 | 72% (inactive) |
| Cc1ccc(C)c(N2CCN(c3nc4ccc(C(=O)c5ccccc5)cc4n4cnnc34)CC2)c1 | 100% (inactive) |
| CC(C)(C)C1CCc2c(sc(NC(=O)CCC(=O)O)c2C(=O)Nc2ccccc2C(F)(F)F)C1 (configuration not stated) | 1% (active) |
| CCC(=O)N1c2ccccc2C(C)(c2ccccc2)CC1(C)C (configuration not stated) | -3% (active) |
| Cc1ccc(NC(=O)C2CC(=O)n3cnnc3N2)cc1Cl (configuration not stated) | 105% (inactive) |
| CCc1cccc(NC(=O)CCNS(=O)(=O)c2ccc3c(c2)CCN3C(C)=O)c1 | 76% (inactive) |
| CCCCCN1C(C(=O)c2ccccc2)=C(OC(=O)CC)c2ccccc2S1(=O)=O | -4% (active) |
| CC1Cc2ccccc2N1S(=O)(=O)c1nnc(NC(=O)c2cccc(F)c2)s1 (configuration not stated) | 10% (active) |

| Structure (SMILES) | survival |
| --- | --- |
| CCCCC(=O)OC1=C(C(=O)c2ccccc2)N(CCC)S(=O)(=O)c2ccccc21 | 43% (inactive) |
| O=c1c2cc3c(cc2n(Cc2ccccc2)c(=O)n1Cc1nc(-c2ccccc2)no1)OCO3 | 112% (inactive) |
| COc1ccc(NC(=O)c2cc3c(s2)-c2c(C)cccc2OC3)c(OC)c1 | 78% (inactive) |
| Cc1ccc(C)c(NC(=O)N2CCC(CN3CCOCC3)CC2)c1 | 135% (inactive) |
| CCc1nnc(SC(CC)C(=O)NCCOC)c2cc3occc3n12 (configuration not stated) | 105% (inactive) |
| COc1ccc(C(=O)N(Cc2cc(OC)c(OC)c(OC)c2)C2CCS(=O)(=O)C2)cc1Cl (configuration not stated) | 86% (inactive) |
| CCOc1ccc(-n2c(C)nc3cc(C(=O)NC4CCCC4)ccc32)cc1 | 67% (inactive) |
| O=C(Cn1ccc2cc(S(=O)(=O)N3CCCCC3)ccc21)NCc1cccc(Cl)c1 | 128% (inactive) |
| Cc1cc(C)cc(OC(=O)c2cc(-c3ccc4c(c3)OCCO4)on2)c1 | -7% (active) |
| CC(=O)c1ccc(NC(=O)CC2Nc3cccc4cccc(c34)NC2=O)cc1 (configuration not stated) | 96% (inactive) |
| COc1cccc(-c2noc(COc3cccc(C)c3C)n2)c1 | 85% (inactive) |
| CCCCOc1ccc(CN2C(=O)C(=O)c3cc(Br)cc(C)c32)cc1OC | 59% (inactive) |
| O=C(NCc1ccc(F)cc1)C(=O)NCC(c1ccc2c(c1)OCO2)N1CCOCC1 (configuration not stated) | 88% (inactive) |
| COCCCNC(=O)c1cc2cc(S(=O)(=O)N3CCCCC3)ccc2n1C | 73% (inactive) |
| CCOC(=O)c1c(Nc2ccc(C)cc2)nnc(-c2ccccc2)c1-c1ccccc1 | 2% (active) |
| Cc1ccc(S(=O)(=O)N2CCN(Cc3ccc4c(c3)OCO4)CC2)cc1 | 64% (inactive) |
| CN(C)c1ccc(/C=C(\C#N)c2nc(-c3ccc(Cl)c(Cl)c3)cs2)cc1 | 89% (inactive) |
| Oc1c(C(c2ccc(Cl)cc2)N2CCC3(CC2)OCCO3)sc2nc(-c3ccco3)nn12 (configuration not stated) | 0% (active) |
| CCOc1cc(C(=O)N2CCn3c4c(c5cc(C)ccc53)CCCC42)cc(OCC)c1OCC (configuration not stated) | 67% (inactive) |
| CC(=O)c1ccc(N2CCN(C(=O)CCS(=O)(=O)c3ccc4c(c3)oc(=O)n4C)CC2)cc1 | 89% (inactive) |
| C=Cc1ccc(Cn2c(C(=O)OC)cc3sc(C)cc32)cc1 | 0% (active) |
